Data on 15 compounds can be found in PubChem BioAssay (NCATS).

Results filed as inconclusive are left out. The source made the active and inactive calls. Calls follow the shape of the dose curve; as a rule, active = well fitted inhibition curve with a large enough effect; inconclusive = small, poorly fitted or top-dose-only effect; inactive = flat fitted curve, though single readings scatter.

Common to all, as to test: qHTS profiling for inhibitors of Plasmodium falciparum proliferation (AID 504749); also: nearly all actives have a fitted effect of over 60% in size
What all share (conditions): P. falciparum in erythrocytes, SYBR Green DNA, 72 h; series mostly up to 28.7 µM
Background: qHTS replaces the single test concentration by a dilution series.

The subject of experiment [1] is CP192. In outline:
(§1)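 Parasite proliferation within erythrocytes, 72 h exposure. Endpoint: SYBR Green I fluorescence after overnight lysis at room temperature. Controls: 0.29 uM artemisinin, DMSO.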

The test system of experiment [2] is CP194. In outline: as §1
The test system of experiment [3] is CP201. The procedure, abridged:
as §1

The subject of experiment [4] is CP211. The procedure, abridged: as §1
Experiment [5] concerns CP215. The procedure, abridged:
as §1

The subject of experiment [6] is CP217. In outline: as §1
Experiment [7] relates to CP237. In outline: as §1
The test system of experiment [8] is CP238. The procedure, abridged: as §1
The subject of experiment [9] is CP247. The procedure, abridged: as §1
Experiment [10] concerns CP250. The procedure, abridged:
as §1

Experiment [11] deals with CP252. The procedure, abridged:
as §1

Experiment [12] has as its system CP256. The procedure, abridged:
as §1

Experiment [13] has as its system CP260. The procedure, abridged:
as §1

For experiment [14], the system named is CP262. The procedure, abridged: as §1
Experiment [15] concerns CP265. The procedure, abridged: as §1
Experiment [16] relates to CP266. In outline: as §1
In experiment [17] the test system is CP268. The procedure, abridged: as §1
The test system of experiment [18] is CP269. In outline:
as §1

Experiment [19] has as its system CP286. In outline: as §1
Experiment [20] deals with CP203. The procedure, abridged:
as §1
Potency is read from the fitted curve at half-maximal effect.

As for `C1CCc2nnnn2CC1`, the Potency result in [1], in experiment [2], in experiment [3], in experiment [4], in experiment [5] and in experiment [6] was “inactive” throughout. In addition, the Potency entry in [7], in [8], in experiment [9], in [10], in [11] and in [12] was “inactive” throughout. Further, the Potency entry in [13], in experiment [14], in [15], in [16], in experiment [17] and in [18] was “inactive” in each case. Also, the Potency entry in [19] is “inactive”.
In the case of `CCCCC1=NC2(CCCC2)C(=O)N1Cc1ccc(-c2ccccc2-c2nn[nH]n2)cc1`, the Potency entry in experiment [1], in [2], in experiment [3], in experiment [4], in experiment [5] and in [6] was “inactive” throughout. The Potency result in experiment [7], in experiment [8], in experiment [9], in experiment [10], in experiment [11] and in experiment [12] was “inactive” throughout. For the same compound, the Potency entry in experiment [13], in experiment [14], in [15], in experiment [16], in experiment [17] and in [18] was “inactive” each time. In addition, the Potency result in experiment [19] is “inactive”.
As for `Nc1ccc(/C=C/c2ccc(N)cc2S(=O)(=O)O)c(S(=O)(=O)O)c1`, the Potency entry in experiment [1], in experiment [2], in [3], in experiment [4], in experiment [5] and in experiment [6] was “inactive” throughout. Also, the Potency result in experiment [7], in experiment [8], in experiment [9], in experiment [10], in [11] and in experiment [12] was “inactive” each time. Besides, the Potency result in experiment [13], in [14], in experiment [15], in experiment [16], in experiment [17] and in experiment [18] was “inactive” throughout. Also, in experiment [19], the Potency result was “inactive”.
Take `COCc1c(C(C)C)nc(C(C)C)c(/C=C/[C@@H](O)C[C@@H](O)CC(=O)O)c1-c1ccc(F)cc1`: the Potency result in [1], in [2], in [3], in [20], in [4] and in [6] was “inactive” each time. For the same compound, the Potency result in [7], in experiment [8], in experiment [10], in experiment [11], in experiment [12] and in experiment [13] was “inactive” throughout. Also, the Potency entry in experiment [14], in [15], in experiment [16], in experiment [17], in [18] and in experiment [19] was “inactive” each time.
As for `O=C1c2ccccc2C(=O)C1c1ccccc1`, the Potency result in experiment [1], in experiment [2], in experiment [3], in experiment [4], in [5] and in experiment [6] was “inactive” in each case. Moreover, the Potency entry in [7], in experiment [8], in experiment [9], in experiment [10], in experiment [11] and in experiment [12] was “inactive” in each case. In addition, the Potency entry in experiment [13], in experiment [14], in experiment [15], in experiment [17], in [18] and in experiment [19] was “inactive” throughout.
Regarding `CCCCCC=CCC=CCCCCCCCC(=O)OCC`, the Potency entry in [1], in experiment [2], in experiment [3], in [4], in experiment [5] and in experiment [6] was “inactive” throughout. Also, the Potency entry in experiment [7], in [8], in experiment [9], in experiment [10], in experiment [11] and in experiment [12] was “inactive” each time. Moreover, the Potency result in [13], in experiment [14], in experiment [15], in experiment [16], in experiment [17] and in [18] was “inactive” in each case. Further, the Potency entry in experiment [19] was “inactive”.
As for `COc1ccc(/C=C/C(=O)c2ccc(OC)cc2OC)cc1`, the Potency was 13.5 µM (active) in experiment [1]; 12 µM (active) in [2]; 8.49 µM (active) in experiment [3]; 6.75 µM (active) in experiment [4]; 6.75 µM (active) in [5]; 5.01 µM (active) in experiment [6]. The Potency in experiment [7] is 11.2 µM (active); in [8], 11.2 µM (active); in [9] it was 4.47 µM (active); in experiment [10], 5.62 µM (active); in experiment [11] it was 5.01 µM (active); in experiment [12] it was 2.24 µM (active). Also, the Potency is 8.91 µM (active) in experiment [13]; 5.36 µM (active) in [14]; 5.01 µM (active) in experiment [15]; 7.57 µM (active) in experiment [16]; 13.5 µM (active) in [17]; 9.53 µM (active) in experiment [18]. In addition, the Potency in [19] is 10 µM (active).
Take `CCOc1ccc2nc3cc(N)ccc3c(N)c2c1`: the Potency was 9.53 µM (active) in experiment [1]; 15.1 µM (active) in [2]; 12 µM (active) in [3]; 16.9 µM (active) in [20]; 9.53 µM (active) in [5]; 7.08 µM (active) in [6]. In addition, the Potency in experiment [7] is 4.47 µM (active); in [8], 5.01 µM (active); in experiment [9], 10 µM (active); in experiment [10] it was 8.91 µM (active); in experiment [11], 7.08 µM (active); in [12] it was 4.47 µM (active). The Potency in experiment [13] is 3.98 µM (active); in [15] it was 11.2 µM (active); in [17] it was 15.1 µM (active); in experiment [18] it was 9.53 µM (active); in experiment [19], 1.41 µM (active).
Turning to `CCCCCCc1ccc(O)cc1O`, the Potency entry in experiment [1], in experiment [2], in [3], in [4], in experiment [5] and in [6] was “inactive” each time. For the same compound, the Potency entry in [7], in [8], in experiment [9], in [10], in experiment [11] and in experiment [12] was “inactive” throughout. Further, the Potency result in experiment [13], in [14], in experiment [15], in [17], in [18] and in experiment [19] was “inactive” in each case.
Regarding `CCN1CCN(c2cc3c(cc2F)c(=O)c(C(=O)O)cn3C2CC2)CC1`, the Potency entry in experiment [1], in experiment [2], in [3], in experiment [4], in experiment [5] and in [6] was “inactive” throughout. Moreover, the Potency result in [8], in experiment [9], in [10], in experiment [11], in experiment [12] and in experiment [14] was “inactive” each time. Besides, the Potency entry in experiment [15], in experiment [16], in experiment [17] and in experiment [18] was “inactive” throughout.
Consider `CNCCC(Oc1ccccc1C)c1ccccc1` (stereo not drawn), for which the Potency result in experiment [1], in experiment [3], in [4], in experiment [7], in experiment [10] and in [11] was “inactive” throughout. Further, the Potency result in [13], in experiment [14], in experiment [18] and in experiment [19] was “inactive” each time.
In the case of `CN1CCC[C@@H]1c1cccnc1`, the Potency entry in experiment [1], in experiment [2], in [3], in [4], in [5] and in [6] was “inactive” throughout. Besides, the Potency result in experiment [7], in experiment [8], in experiment [9], in experiment [10], in experiment [11] and in experiment [12] was “inactive” each time. Besides, the Potency result in experiment [13], in [15], in [16], in experiment [17], in [18] and in [19] was “inactive” in each case.
With `C=C(CC)C(=O)c1ccc(OCC(=O)O)c(Cl)c1Cl`, the Potency entry in [1], in experiment [3], in experiment [6], in experiment [15] and in experiment [16] was “inactive” throughout. Further, the Potency in [9] was 10 µM (active); in experiment [10] it was 12.6 µM (active); in experiment [11], 12.6 µM (active); in experiment [12] it was 4.47 µM (active); in experiment [13], 8.91 µM (active); in [19], 10 µM (active).
`Oc1ccc(Cl)cc1Sc1cc(Cl)ccc1O`: the Potency result in experiment [1], in [3], in experiment [4], in experiment [7], in experiment [8] and in experiment [9] was “inactive” throughout. Also, the Potency result in experiment [10], in experiment [11], in experiment [12], in experiment [13], in experiment [14] and in [15] was “inactive” each time. Also, the Potency entry in experiment [16], in experiment [17], in experiment [18] and in experiment [19] was “inactive” in each case.
Turning to `COc1ccc(CCN2CCC(Nc3nc4ccccc4n3Cc3ccc(F)cc3)CC2)cc1`, the Potency is 12 µM (active) in experiment [1]; 9.53 µM (active) in experiment [2]; 7.57 µM (active) in [3]; 15.1 µM (active) in experiment [4]; 3.55 µM (active) in [6]; 2.24 µM (active) in experiment [7]. Moreover, the Potency is 3.55 µM (active) in experiment [8]; 3.98 µM (active) in [9]; 2.24 µM (active) in experiment [10]; 3.16 µM (active) in [11]; 3.55 µM (active) in [12]; 1 µM (active) in experiment [13]. For the same compound, the Potency is 3.98 µM (active) in experiment [15], 4.78 µM (active) in experiment [17], 4.78 µM (active) in experiment [18] and 2.51 µM (active) in experiment [19].
